Assay outcomes: PubChem, National Center for Advancing Translational Sciences (NCATS)
Hits are enriched below; roughly 12% of the tested compounds scored in any of these assays.
G9a inh: qHTS Assay for Inhibitors of Histone Lysine Methyltransferase G9a; 350,000 compounds, 8.8% hits; G9a H3K9 monomethylation, AlphaScreen, 2 h; AID 504332, 2011; Histone-lysine N-methyltransferase EHMT2 (Homo sapiens), Q96KQ7; Potency, µM (titrated, usually from 102 µM), for the others: at the highest dose activity, negative = inhibition, usual class: inhibitors; also: % is scaled to controls: 0 for no effect and ±100 for the full control effect; nearly all actives have a fitted effect of over 75% in size
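Step 1: enzyme (final 20 nM) with compound, 15 min RT. Step 2: substrate peptide 500 nM and SAM 20 uM, 2 h RT. Step 3: anti-H3K9me1 antibody and AlphaScreen beads, 10 min, then plate read.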
Sfp PPTase inh: qHTS Assay for Inhibitors of Bacillus subtilis Sfp phosphopantetheinyl transferase (PPTase). 4'-phosphopantetheinyl transferase ffp (Bacillus subtilis), Q9F4F7. Biochemical Sfp PPTase activity, qHTS. Potency, µM, without a hit: largest response in the series, negative = inhibition, hits mostly inhibitors. 310,000 compounds, 3.5% hits;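 also: the enzyme is Sfp with the accession as filed and its product quenches rhodamine fluorescence; 0% = enzyme reaction without inhibitor and -100% = no enzyme wells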
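Fluorescence-quenching assay: 15 nM Sfp-PPTase preincubated 15 min at room temperature with compound, then 5 uM rhodamine-CoA and 12.5 uM BHQ-2-labelled YbbR peptide added. Fluorescence (ex 525/em 598 nm) read at start and after 30 min; difference gives rate.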
TDP1 inh: qHTS Assay for Inhibitors of Tyrosyl-DNA Phosphodiesterase (TDP1); Tyrosyl-DNA phosphodiesterase 1 (Homo sapiens), Q9NUW8; recombinant TDP1, AlphaScreen DNA substrate cleavage; Potency, µM (highest dose often 130 µM), without a hit: top-dose activity change, negative = inhibition, actives largely listed as inhibitors; 350,000 compounds, 0.28% hits; also: % is scaled to controls: 0 for no effect and ±100 for the full control effect; nearly all actives have a fitted effect of over 40% in size
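Enzyme-compound mixtures sat 15 min at room temperature, followed by a 5 min reaction with 15 nM final substrate and 10 min with AlphaScreen beads. Recombinant human Tdp1 was used at 1 nM final.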
BAZ2B block: qHTS Assay for Inhibitors of BAZ2B; Bromodomain adjacent to zinc finger domain protein 2B (Homo sapiens), Q9UIF8; AlphaScreen BAZ2B-H3K14Ac peptide displacement; Potency, µM (top dose mostly 114 µM), inactives show top-dose activity change, negative = inhibition, most hits filed as inhibitors; 360,000 compounds, 4.4% hits; AID 504333, 2011; also: % is scaled to controls: 0 for no effect and ±100 for the full control effect; nearly all actives have a fitted effect of over 60% in size
Target sequence (Q9UIF8 whole entry, looked up, the tested form may be a part): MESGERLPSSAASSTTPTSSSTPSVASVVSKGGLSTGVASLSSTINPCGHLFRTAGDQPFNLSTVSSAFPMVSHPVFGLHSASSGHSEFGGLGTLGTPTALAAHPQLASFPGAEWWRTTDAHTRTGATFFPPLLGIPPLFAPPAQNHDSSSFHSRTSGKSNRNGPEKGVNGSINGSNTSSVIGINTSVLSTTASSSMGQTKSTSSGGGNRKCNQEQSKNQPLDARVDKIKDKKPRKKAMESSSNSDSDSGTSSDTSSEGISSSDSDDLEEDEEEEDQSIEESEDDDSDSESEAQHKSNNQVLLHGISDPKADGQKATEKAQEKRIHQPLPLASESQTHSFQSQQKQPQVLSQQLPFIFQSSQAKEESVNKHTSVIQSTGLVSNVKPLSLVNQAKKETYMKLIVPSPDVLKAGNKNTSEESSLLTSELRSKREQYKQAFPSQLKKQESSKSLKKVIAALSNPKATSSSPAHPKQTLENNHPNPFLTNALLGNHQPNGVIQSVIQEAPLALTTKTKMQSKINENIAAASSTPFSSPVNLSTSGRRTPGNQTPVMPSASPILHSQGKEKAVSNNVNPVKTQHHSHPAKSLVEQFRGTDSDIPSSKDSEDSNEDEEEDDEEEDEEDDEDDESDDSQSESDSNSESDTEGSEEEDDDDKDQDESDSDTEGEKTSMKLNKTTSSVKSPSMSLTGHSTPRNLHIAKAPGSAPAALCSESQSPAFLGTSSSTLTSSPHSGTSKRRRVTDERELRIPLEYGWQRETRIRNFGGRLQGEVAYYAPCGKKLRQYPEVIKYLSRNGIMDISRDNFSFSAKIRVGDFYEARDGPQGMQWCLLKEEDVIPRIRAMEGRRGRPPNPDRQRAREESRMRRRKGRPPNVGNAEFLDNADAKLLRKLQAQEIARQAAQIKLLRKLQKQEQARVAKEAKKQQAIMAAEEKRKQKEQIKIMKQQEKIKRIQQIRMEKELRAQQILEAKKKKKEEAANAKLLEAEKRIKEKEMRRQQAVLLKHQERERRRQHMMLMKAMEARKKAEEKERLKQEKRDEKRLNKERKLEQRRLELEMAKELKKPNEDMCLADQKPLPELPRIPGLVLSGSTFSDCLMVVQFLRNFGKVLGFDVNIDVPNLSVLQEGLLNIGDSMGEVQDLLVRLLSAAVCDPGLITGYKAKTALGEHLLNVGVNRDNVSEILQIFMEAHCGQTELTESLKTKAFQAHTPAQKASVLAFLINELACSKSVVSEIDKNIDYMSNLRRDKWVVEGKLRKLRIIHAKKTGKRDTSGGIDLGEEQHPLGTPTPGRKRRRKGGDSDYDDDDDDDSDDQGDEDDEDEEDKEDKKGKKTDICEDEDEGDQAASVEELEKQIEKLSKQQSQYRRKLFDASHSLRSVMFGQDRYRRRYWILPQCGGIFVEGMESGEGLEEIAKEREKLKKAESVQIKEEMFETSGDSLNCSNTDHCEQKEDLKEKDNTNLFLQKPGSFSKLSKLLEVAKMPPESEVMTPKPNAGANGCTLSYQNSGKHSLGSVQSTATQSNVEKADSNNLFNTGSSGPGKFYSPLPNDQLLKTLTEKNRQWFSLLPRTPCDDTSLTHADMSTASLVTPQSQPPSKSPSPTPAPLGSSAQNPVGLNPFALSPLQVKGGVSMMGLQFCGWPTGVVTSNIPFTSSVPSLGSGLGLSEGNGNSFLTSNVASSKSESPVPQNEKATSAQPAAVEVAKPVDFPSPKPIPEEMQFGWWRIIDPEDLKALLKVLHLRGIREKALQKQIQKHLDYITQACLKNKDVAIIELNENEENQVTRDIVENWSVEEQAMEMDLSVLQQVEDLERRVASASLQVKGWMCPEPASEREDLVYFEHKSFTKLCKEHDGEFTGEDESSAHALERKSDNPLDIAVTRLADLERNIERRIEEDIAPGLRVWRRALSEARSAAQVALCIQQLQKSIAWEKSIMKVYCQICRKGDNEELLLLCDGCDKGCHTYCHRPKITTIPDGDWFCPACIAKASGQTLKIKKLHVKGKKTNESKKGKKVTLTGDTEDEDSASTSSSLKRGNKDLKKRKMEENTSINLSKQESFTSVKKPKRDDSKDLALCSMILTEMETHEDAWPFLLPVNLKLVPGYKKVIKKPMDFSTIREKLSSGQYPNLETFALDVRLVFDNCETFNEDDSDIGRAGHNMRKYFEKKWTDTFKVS
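AlphaScreen displacement of biotin-H3(5-23)K14Ac peptide (50 nM final) from BAZ2B (50 nM final) in PBS pH 7.4, 0.01% Tween-20; complex preformed 30 min RT, then compounds (top 110 uM) 30 min RT, beads 20 min dark.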
HP1b chromo inh: HTS for Inhibitors of HP1-beta Chromodomain Interactions with Methylated Histone Tails; Chromobox protein homolog 1 (Homo sapiens), P83916; AlphaScreen HP1-beta / biotin-H3K9me3 peptide binding; Potency, µM (top dose mostly 114 µM), for inactives: at the top dose activity change, negative = inhibition, most hits filed as inhibitors; 390,000 compounds, 0.56% hits; also: nearly all actives have a fitted effect of over 70% in size
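HP1-beta protein (50 nM final) preincubated 30 min at room temperature with biotinylated H3(1-18)K9me3 peptide (50 nM) in PBS pH 7.4, 0.01% Tween-20, then compound added for 30 min. AlphaScreen streptavidin donor/nickel chelate acceptor beads (10 ug/mL final), 30 min dark, luminescence read.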
JMJD2A Tudor inh: qHTS Assay for Inhibitors of JMJD2A-Tudor Domain. Lysine-specific demethylase 4A (Homo sapiens), O75164. AlphaScreen JMJD2A-Tudor / H3K4me3 peptide binding. Potency, µM (titrated, usually from 114 µM), for the others: at the top dose activity change, negative = inhibition, usual class: inhibitors. 390,000 compounds, 4.4% hits. AID 504339, 2011; also: % is scaled to controls: 0 for no effect and ±100 for the full control effect; nearly all actives have a fitted effect of over 50% in size
The depositor's hits bear a star; ? = inconclusive; . = no result shown; [ ] = dose if it differs, or a comment. Calls follow the shape of the dose curve; as a rule, active = well fitted curve in the direction sought with a large enough effect; inconclusive = small, poorly fitted or top-dose-only effect, or another doubt; inactive = no such curve, though single readings can be large; an effect the other way counts as inactive or inconclusive. Potency is read from the fitted curve at half-maximal effect.

SMILES	G9a inh	Sfp PPTase inh	TDP1 inh	BAZ2B block	HP1b chromo inh	JMJD2A Tudor inh
COc1ccccc1NS(=O)(=O)c1cc(NC(=S)NCCN2CCOCC2)ccc1N1CCOCC1	10µM*	-106.1%	8.3%	?	?	?
Cc1cccc(N2CCN(C(=S)c3ccc([N+](=O)[O-])cc3)CC2)c1	3.98µM*	25.1µM*	-7.7%	11.2µM*	31.6µM*	39.8µM*
O=C1OC2(CCCCC2)CC2=C1C1O[C@](CCCCN3C(=O)c4ccccc4C3=O)(Cc3ccccc31)O2	-0.2%[2.33 µM]	7.7%	.	-28.0%[22.9 µM]	.	.
Cc1cccc(N(C)C(=O)CCS(=O)(=O)c2ccc3c(c2)n(C)c(=O)c(=O)n3C)c1	1.8%[59 µM]	.	0.0%	-2.4%	42.8%	4.4%
O=C(N1CCOCC1)N1CCN(S(=O)(=O)c2ccc(F)cc2)CC1	?	8.4%	.	-3.1%	22.9%	2.7%
COc1cc(Cl)c(NS(=O)(=O)c2ccc3c(c2)CC(C)N3C(=O)C2CCC2)c(OC)c1 (configuration not stated)	0.1%[59 µM]	.	8.7%	-0.5%	15.1%	-15.8%
NC(=O)CSc1nnc(NC(=O)c2ccc(S(=O)(=O)N3CCCCC3)cc2)s1	6.31µM*	.	-13.2%	6.2%	50.5%	-8.9%
CC1CC[C@@]23CCC4(C)[C@@]5(C)CCC6C(C)(C)C(=O)CC[C@@]6(C)C5C=C[C@@]4(OC2=O)C3C1C (some centres not stated)	.	11.8%	13.2%[56.1 µM]	.	.	.
O=C(CSc1nccc(=O)[nH]1)NC1CCCCCC1	.	.	0.8%	.	18.6%	-9.7%
Cc1ccc(Cn2ccnc2SCC(=O)NCc2ccccc2)cc1	7.5%[59 µM]	.	7.7%	?	9.5%[57 µM]	-22.3%
CC1(C)CC(=O)c2sc(NC(=O)c3ccccc3)nc2C1	.	-6.0%	6.0%	2.7%	.	.
Cc1nc2oc(C(=O)c3ccc(Br)cc3)c(N)c2c2c1COC(C)(C)C2	25.1µM*	-7.4%	-1.0%	3.1%	29.8%	2.9%
Cc1ccc(CNC(=O)CCn2cc(-c3ccc(C)cc3)nc2-c2ccncc2)cc1	44.7µM*	-3.7%	.	?	-3.5%	-25.5%
CSc1nc(=O)[nH]c2nc[nH]c12	.	.	1.7%	.	11.2%[57 µM]	-4.6%[57.1 µM]
COc1ccc(CCN(C)CC(O)COc2ccc(C(C)=O)cc2OC)cc1OC (configuration not stated)	28.2µM*	-2.2%	.	-30.3%	79.4µM*	28.2µM*
Cc1ccc(C(=O)N/C(=C\c2ccco2)C(=O)NCCc2c[nH]c3ccccc23)cc1	-47.2%[59 µM]	?	-5.3%	-32.7%	-14.8%	-30.4%
O=C(NNC(=S)Nc1ccc(Cl)c(Cl)c1)c1ccccn1	.	7.1%	2.5%	4.47µM*	-1.6%	25.1µM*
Cc1cc(F)ccc1NS(=O)(=O)c1c(C(=O)N2CCOCC2)c(C)n(C)c1C	6.2%	12.4%	6.9%	-13.1%[57.1 µM]	23.3%	-13.5%
Cc1cc(C)c(Cc2c(C)nc3c(C(=O)NCc4ccco4)cnn3c2C)c(C)c1	?	56.2µM*	7.0%	-8.4%	-8.1%	?
CC(=O)c1ccc(S(=O)(=O)NCCC(=O)NC2CCN(Cc3ccccc3)CC2)cc1	.	.	2.0%	.	14.1µM*	4.47µM*
CCN(Cc1ccncc1)C(=O)c1cccc(S(=O)(=O)N2CCCCC2)c1	.	.	-0.2%	.	33.3%	-11.5%
CCOC(=O)C1(Cc2cccc(F)c2)CCN(Cc2nc(CC)[nH]c2C)CC1	39.8µM*	1.7%	7.3%	?	-3.6%	50.1µM*
COc1ccc(S(=O)(=O)NCCc2sc(-c3cccnc3)nc2C)cc1OC	0.9%[59 µM]	.	2.2%	4.7%	9.2%[57 µM]	-19.0%
Cc1onc(-c2c(F)cccc2Cl)c1C(=O)Nc1sc2c(c1C#N)CCC(C(C)(C)C)C2 (configuration not stated)	?	-0.3%	-1.9%[56.1 µM]	-3.4%	2.0%	-23.6%
CC1=C2C(CCS2(=O)=O)CC2(C1)C(=O)OC(C)(C)OC2=O (configuration not stated)	50.1µM*	20.0%	-12.6%	-37.7%	22.4%	-35.0%
SMILES	G9a inh	Sfp PPTase inh	TDP1 inh	BAZ2B block	HP1b chromo inh	JMJD2A Tudor inh
CC(=O)c1sc(NC(=O)c2ccc(Cn3cc(Br)cn3)o2)nc1C	44.7µM*	11.8%	-6.2%	-8.5%	16.1%	-13.9%
Cc1ccc(Cl)cc1-n1c(CCC(=O)O)ccc1-c1cccs1	11.2µM*	.	.	?	-0.1%	?
COc1ccc(OCC2c3cc(OC)c(OC)cc3CCN2C(=O)c2c(F)cccc2F)cc1 (configuration not stated)	?	.	7.8%	-30.6%	13.2%	?
COc1cccc(CN2CCN(Cc3ccccc3C(F)(F)F)CC2)c1	4.47µM*	56.2µM*	.	25.1µM*	20µM*	28.2µM*
COC(=O)c1sc(NC(=O)CSc2n[nH]c(N)n2)c(C(=O)OC)c1C	20.5%	-3.9%	2.7%	-9.1%	35.4%	-6.5%
Cc1ccc(-c2cc(C(=O)Nc3cccnc3)c3ccccc3n2)o1	8.91µM*	?	9.1%	-33.1%	?	22.4µM*
COCCN1CN=C(Nc2nc3ccccc3o2)NC1	70.8µM*	5.3%	1.9%	6.0%	39.1%	?
CN(CC1CCOCC1)C(=O)CC1C(=O)NCCN1Cc1ccccc1F (configuration not stated)	.	2.4%	2.8%	0.3%	27.6%	?
CCOC(=O)C1(C)C=C(Nc2cccc(OC)c2)C(=O)N1c1ccccc1 (configuration not stated)	25.4%	21.4%	1.4%	-18.6%	34.0%	?
CC(C)Oc1ccc(S(=O)(=O)N2CCOCC2)cc1NC(=O)C(C)Oc1ccc(F)cc1 (configuration not stated)	3.1%	.	0.5%	7.1%	22.2%	-26.9%
Cn1cccc1CC(=O)NNC(=S)Nc1ccc(Cl)cc1Cl	44.7µM*	0.5%	4.6%	?	18.9%	-12.7%
O=C1C(=O)N(c2ccccn2)C(c2ccc(F)cc2)/C1=C(/O)c1ccc(Br)cc1 (configuration not stated)	14.0%[0.501 µM]	18.2%	.	-0.6%	16.6%	-16.0%
CC1CC=CCC1(CO)CO (configuration not stated)	.	.	.	.	37.1%	-0.7%
O=C(O)c1[nH]c2ccc(Cl)cc2c1CC(=O)N1CCN(c2ccccc2)CC1	50.1µM*	10.3%	4.9%	-1.9%	-10.2%	-28.3%
N#CCCN(C(=O)COC(=O)CCc1nc2ccccc2c(=O)[nH]1)c1ccccc1F	-0.2%[12.7 µM]	.	1.6%	-5.5%	31.7%	-1.7%
